PfM18AAP inh: PfM18AAP enzyme inhibition; recombinant PfM18AAP, H-Glu-NHMec fluorogenic cleavage; AID 1822; actives 1.2% (n = 290,000); inhibition, % at 7.35 µM;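 active = inhibition above the campaign mean inhibition over all tested compounds plus 3 SD, cut at about 28% in these data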
Mot1-301 SUMO: SUMOylation pathway inhibition by Mot1-301 growth rescue | S. cerevisiae Mot1-301 growth rescue, ATP luminescence, 38.5C; percent above DMSO median, 100 means doubled | growth rescue, % at 18.8 µM | actives 1% (n = 320,000);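 active = every valid replicate shows activation above 250% relative to neutral control wells; inactive = the rest, any valid replicate at or below 250%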
HIF act: HIF pathway transcriptional activation | U2OS HRE-luciferase reporter, luminescence; normalized: DMSO 0%, desferrioxamine 100% | activation, % at 7.5 µM (by protocol) | actives 0.32% (n = 300,000) | AID 1910;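 active = mean activation of at least 10% of the iron chelator positive control signal, with at least half of replicates also reaching 10%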
ALR inh: human ALR oxidase inhibition via reduced H2O2. inhibition, % (test concentration not listed). AID 485317. purified ALR, DTT oxidation, H2O2 HRP-luminol luminescence. actives 3.8% (n = 290,000);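 active = mean replicate inhibition above about 79%, with every replicate also reaching it, limit read from the data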
Target sequence (P55789 whole entry, looked up): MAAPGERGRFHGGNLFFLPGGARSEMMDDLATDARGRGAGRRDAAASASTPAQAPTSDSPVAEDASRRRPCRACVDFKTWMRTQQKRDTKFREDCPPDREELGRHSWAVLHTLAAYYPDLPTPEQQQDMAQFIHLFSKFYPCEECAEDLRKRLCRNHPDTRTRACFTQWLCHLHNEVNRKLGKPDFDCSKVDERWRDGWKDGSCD
Mot1 SUMO dose: inhibits SUMO pathway, affecting Mot1-301 yeast growth. shares compounds with Mot1-301 SUMO. S. cerevisiae Mot1-301 galactose growth, ATP luminescence, 24 h; -100 = growth of slx-deleted rescue strain. growth activity, percent, % at 42 µM. 2,300 tested, under 10 active. AID 493004;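 active = Signal drops as the depositor expects, and the fitted half-maximal dose is no more than ten times the top valid tested dose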;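 also: more negative values mean stronger growth rescue toward the control strain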
A number is an active result; 0 = inactive; - = no result given; + = active, no number. Sampled rows, rich in hits. Any-hit rate of the full collection: about 5.3%.

SMILES	PfM18AAP inh	Mot1-301 SUMO	HIF act	ALR inh	Mot1 SUMO dose
O=C1N=C(N2CCN(c3ccccc3)CC2)SC1Cc1ccccc1 (stereo not given)	0	529.8	0	0	0
CC(c1ccccn1)N(CCN(C)C)C(=S)Nc1cccc(F)c1 (stereo not given)	0	435.6	0	0	0
COc1ccc(-c2cc(C(F)(F)F)n3nc(N)nc3n2)cc1	0	0	0	0	-
CN(C)CCCN(Cc1ccccc1)C(=S)Nc1ccc(F)c(Cl)c1	0	608	0	0	0
COc1ccccc1C(=O)Nc1ccc2c(c1)nc1n2CCN(Cc2ccccc2)C1	0	0	0	-	-
Cc1[nH]n(-c2cccc(Cl)c2)c(=O)c1C=NCC(C)C	0	0	0	0	-
CC1=C/C(=N\OS(=O)(=O)c2ccccc2)C(C(C)C)=CC1=O	0	413.2	-	98.0	0
COc1ccc(C(=O)CSc2nnc(CNC(=O)c3ccccc3)n2C)cc1	0	397.4	0	-	0
C/C(CCC1CC(C)(C)OC1=O)=N\NC(N)=S (stereo not given)	0	0	0	0	-
CCCCn1c(N)c(N(CCOC)C(=O)c2cnccn2)c(=O)[nH]c1=O	-	765.4	0	0	0
Cc1ccc(NC(=O)CSCC(=O)NNC(=O)c2ccoc2C)cc1	-	0	0	0	-
OC(COCc1cccs1)CN1CCCCCC1 (stereo not given)	0	+	0	0	0
C=CCn1c(CCC)nc2ccccc21	0	633.7	0	-	0
Cc1ccc(NC(=S)NCC2CCN(C(C)c3ccccc3)C2)cc1 (stereo not given)	0	0	0	0	-
CC(C)(C)C(=O)COC(=O)C1=NN(c2ccccc2)C(=O)CC1	0	0	0	0	-
Cc1cc(C)c(C)c(S(=O)(=O)N2CCC(C(=O)N3CCCCCCC3)CC2)c1C	0	0	0	0	-
Cc1ccccc1NC(=S)NNc1ncc(C(F)(F)F)cc1Cl	0	0	0	0	-
Cc1ccc(Oc2ccccc2NC(=O)C2=COCCO2)cc1	-	415.6	0	-	0
Cc1ccc2nc(N/N=C/c3ccccc3F)nc(-c3ccccc3)c2c1	0	473	0	-	0
CC(=O)Oc1cccc(N2C(=O)c3ccc(C(=O)Nc4c[nH]c(=O)[nH]c4=O)cc3C2=O)c1	0	554	0	0	0
O=C1c2nccnc2C(=O)N1c1ccc(C(F)(F)F)cc1	0	587.7	0	0	0
CN(Cc1ccccc1)c1ccc(S(=O)(=O)N2CCC(C(=O)O)CC2)cc1[N+](=O)[O-]	0	550	0	0	0
CCCN1CCC(=O)N(CCSc2ccccc2)CC1	0	0	0	0	-
CCN(C(=O)COC(=O)c1cc([N+](=O)[O-])ccc1N1CCOCC1)C1CCCCC1	-	538	0	-	0
Cn1c(CN2CCOCC2)nnc1SCC(=O)Nc1cc(Cl)ccc1Cl	0	611.5	0	0	0
SMILES	PfM18AAP inh	Mot1-301 SUMO	HIF act	ALR inh	Mot1 SUMO dose
COc1ccc(C2NC(=O)c3ccccc3O2)cc1 (stereo not given)	0	529	0	0	0
CC(=O)Nc1cccc(C(=O)OCC(=O)NCc2ccc(F)cc2)c1	0	453.4	0	-	0
O=C(NN1C(=O)c2ccccc2NC1c1ccccn1)c1ccccc1 (stereo not given)	0	0	0	0	-
CCc1nnc(NC(=O)CSc2ccc(-c3ccc(-n4cccn4)cc3)nn2)s1	-	781	0	0	0
CCOC(=O)c1c(NC(=S)Nc2ccc(Cl)cc2)sc(C)c1C	0	-	0	-	-
CC(=O)Nc1ccc(C(=O)OCC(=O)NCc2ccccc2)cc1	0	0	0	0	-
Clc1ccccc1-c1ccc2ncnc(NCc3cccs3)c2c1	-	411	-	0	0
CC(C)(C)C(=O)Nc1cc(NC(=O)C(C)(C)C)cc(C(=O)Nc2cc(C(=O)O)cc(C(=O)O)c2)c1	0	0	0	0	-
C/C=C/C(=O)N1c2ccc(C)cc2C(C)=CC1(C)C	0	962.0	0	-	0
Cc1ccc(S(=O)(=O)NCC(=O)OCC(=O)c2ccc(Br)s2)cc1	0	747	0	0	0
Cc1ccc(S(=O)(=O)c2c(O)c3ccc(C(=O)O)cc3[nH]c2=O)cc1	0	0	0	0	-
COC(=O)N/N=C/c1ccc(-c2ccc(Cl)cc2Cl)o1	0	454.5	0	0	0

Screens as filed in PubChem.
